Test results from PubChem BioAssay AID743287 (Broad Institute, 2014).
In all, about 370,000 compounds went through this assay and about 2,300 (0.62%) were called active.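 How the source made its calls: active means lowest replicate activation of at least 40%, so every replicate reaches that level; inactive means the rest.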 Shown is part of a subset that was picked to be rich in actives.

Experiment: primary screen for activators of insulin secretion dependent on glucose, INS-1E cells, GLuc reporter luminescence (AID 743287);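 further: 0% = median of neutral control wells and 100% = median of IBMX positive control wells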
Settings: INS-1E GLuc reporter insulin secretion, 2-3 h, at 16.6 µM, hits give high values

Question: For `C[C@@H]1CN([C@H](C)CO)C(=O)Cc2cc(NC(=O)Nc3ccc(C(F)(F)F)cc3)ccc2O[C@@H]1CN(C)S(=O)(=O)c1ccccc1`, which activation is on record?
Answer: 7.64% (inactive)

Question: With `CN(C)CC(=O)N[C@@H]1CC[C@H](CCn2cc(C3CCCC3)nn2)O[C@H]1CO` as the compound, how does the activation read?
Answer: -11.3% (inactive)

Question: With `CC(C)CC#Cc1ccc2c(c1)O[C@H](CN(C)Cc1cccnc1)[C@H](C)CN([C@@H](C)CO)S2(=O)=O` as the compound, how does the activation read?
Answer: -26.2% (inactive)

Question: Which activation does the source give for `O=C(C[C@@H]1CC[C@@H](NC(=O)c2ccc3c(c2)OCO3)[C@H](CO)O1)NCc1ccc(Cl)cc1` here?
Answer: -2.44% (inactive)

Question: With `CCOc1cc(C(=O)OCC(=O)Nc2cccc(C)c2)ccc1OCC(=O)N1CCOCC1` as the compound, how does the activation read?
Answer: 7.48% (inactive)

Question: With `CC1CN(C(=S)Nc2ccc(Br)cc2Cl)CC(C)O1` (stereo not drawn) as the compound, how does the activation read?
Answer: -10.5% (inactive)

Question: With `CCCNC(=O)Nc1ccc2c(c1)OC[C@@H](C)N(CC1CCCC1)C[C@@H](C)[C@H](OC)CN(C)C2=O` as the compound, how does the activation read?
Answer: -11.9% (inactive)

Question: With `C[C@@H]1CN([C@H](C)CO)C(=O)c2cccc(NC(=O)c3ccncc3)c2O[C@@H]1CN(C)S(=O)(=O)c1cn(C)cn1` as the compound, how does the activation read?
Answer: 8.83% (inactive)

Question: For `O=S(=O)(NCCc1ccc(Cl)cc1)c1cccs1`, which activation is on record?
Answer: -20.9% (inactive)

Question: Which activation does the source give for `CO[C@@H]1CN(C)C(=O)c2ccc(NC(=O)Nc3ccccc3)cc2OC[C@@H](C)N(C(=O)Nc2c(C)noc2C)C[C@@H]1C` here?
Answer: -0.32% (inactive)

Question: With `Cc1ccnc(NS(=O)(=O)c2ccc(NC(=O)c3oc4ccc(F)cc4c3C)cc2)n1` as the compound, how does the activation read?
Answer: 17.6% (inactive)

Question: With `C[C@H](CO)N1C[C@H](C)[C@@H](CN(C)C(=O)C2CCCCC2)OCCCC[C@H](C)Oc2ccc(N(C)C)cc2C1=O` as the compound, how does the activation read?
Answer: -2.98% (inactive)

Question: With `COC(=O)c1c(C)oc(C)c1S(=O)(=O)NCc1ccc(Cl)cc1` as the compound, how does the activation read?
Answer: 15.9% (inactive)

Question: With `CC1CN(Cc2ccccc2)C(=S)NC1=O` (stereo not drawn) as the compound, how does the activation read?
Answer: 41.2% (active)

Question: Which activation does the source give for `COc1ccc(/C=C2/C(=O)OCc3cc(OC)c(OC)cc32)c(OC)c1` here?
Answer: 90.1% (active)

Question: With `CC(=O)N1[C@H](CN(C)S(=O)(=O)c2ccccc2)[C@H](c2ccccc2)[C@@H]1CO` as the compound, how does the activation read?
Answer: 2.97% (inactive)

Question: With `C[C@H](CO)N1C[C@H](C)[C@@H](CN(C)Cc2ccccc2)Oc2c(NC(=O)CCCCCC(=O)Nc3ccccc3N)cccc2C1=O` as the compound, how does the activation read?
Answer: -7.28% (inactive)

Question: For `COc1ccc(Cc2nnc(SCC(=O)Nc3ccc(C)c(C)c3)o2)cc1OC`, which activation is on record?
Answer: 71.9% (active)

Question: Which activation does the source give for `COc1cc2c(cc1OC)/C(=C/C(=O)c1ccc(NC(C)=O)cc1)NCC2` here?
Answer: 70% (active)

Question: Which activation does the source give for `c1ccc(-c2ccccc2OCCN2CCCCC2)cc1` here?
Answer: 53.2% (active)

Question: With `COc1ccccc1CN1[C@H](CO)[C@H](c2ccccc2)C12CN(C(=O)c1ccccn1)C2` as the compound, how does the activation read?
Answer: -3.88% (inactive)

Question: With `C[C@H]1CN([C@@H](C)CO)C(=O)c2cccc(NC(=O)Nc3ccc(C(F)(F)F)cc3)c2O[C@H]1CN(C)CC1CCCCC1` as the compound, how does the activation read?
Answer: -0.988% (inactive)

Question: With `CCC(=O)Nc1ccc2c(c1)C(=O)N(C)C[C@@H](OC)[C@H](C)CN(Cc1cccnc1)[C@@H](C)CO2` as the compound, how does the activation read?
Answer: -1.44% (inactive)

Question: For `O=C(Nc1ccccc1)c1nnsc1S(=O)(=O)c1ccc(Cl)cc1`, which activation is on record?
Answer: 48.4% (active)

Question: For `O=C(Nc1ccccc1F)N[C@H]1C=C[C@H](CC(=O)N2CCCCC2)O[C@H]1CO`, which activation is on record?
Answer: -5.96% (inactive)

Question: Which activation does the source give for `COCC(=O)N(C)C[C@H]1Oc2cc(C#CC(C)C)ccc2S(=O)(=O)N([C@H](C)CO)C[C@@H]1C` here?
Answer: 1.27% (inactive)

Question: Which activation does the source give for `CCCN(CCC)C(=S)Nc1cc(C(=O)OC)ccc1C(=O)OC` here?
Answer: 20.1% (inactive)

Question: Which activation does the source give for `NC(=O)Nc1ccccc1C(=O)NCCc1ccccc1` here?
Answer: 16.6% (inactive)

Question: With `COc1cccc2cc(C(=O)NCc3ccc(C)cc3)c(=N)oc12` as the compound, how does the activation read?
Answer: 12.3% (inactive)

Question: With `Brc1ccccc1/C=N/Nc1nc2ccccc2o1` as the compound, how does the activation read?
Answer: 46.6% (active)

Question: Which activation does the source give for `C[C@H](CO)N1C[C@H](C)[C@@H](CN(C)C(=O)Cc2ccncc2)Oc2ncc(C#CCN(C)C)cc2C1=O` here?
Answer: 36.3% (inactive)

Question: Which activation does the source give for `COc1ccc(Cl)cc1NC(=O)CN(C)CC(=O)Nc1ccc2c(c1)OCO2` here?
Answer: -15.8% (inactive)

Question: For `CN1C(=O)c2cc(NC(=O)Cc3ccccc3)ccc2OC[C@H]2O[C@H](CC(=O)NCc3ccc(Cl)cc3)CC[C@H]21`, which activation is on record?
Answer: -7.02% (inactive)

Question: With `COc1cccc(C(=O)OCc2cc(=O)oc3c(C)c(C)ccc23)c1OC` as the compound, how does the activation read?
Answer: 8.16% (inactive)

Question: Which activation does the source give for `Cc1ccc(C(C)C)cc1OCCN1CCCC1` here?
Answer: 12.9% (inactive)

Question: For `O=C(Cc1ccncc1)N1CC[C@@H]2[C@@H](CO)Nc3ccc(C4=CCCCC4)cc3[C@@H]21`, which activation is on record?
Answer: 8.52% (inactive)

Question: Which activation does the source give for `COCC(=O)N(C)C[C@H]1Oc2cc(C#CC3CCCC3)ccc2S(=O)(=O)N([C@H](C)CO)C[C@@H]1C` here?
Answer: -6.72% (inactive)

Question: For `Cn1ncc2c(N3CCCCC3)nc(NCCCO)nc21`, which activation is on record?
Answer: 60.1% (active)

Question: Which activation does the source give for `C[C@@H]1CN([C@H](C)CO)C(=O)c2cc(NS(=O)(=O)c3ccc(F)cc3)ccc2O[C@@H]1CN(C)S(C)(=O)=O` here?
Answer: 12.8% (inactive)

Question: With `CO[C@@H]1CN(C)C(=O)c2ccc(NS(C)(=O)=O)cc2OC[C@@H](C)N(C(=O)CC2CC2)C[C@@H]1C` as the compound, how does the activation read?
Answer: -7.78% (inactive)

Question: Which activation does the source give for `CNC[C@H]1Oc2ccccc2CC(=O)N(C)C[C@H]1C` here?
Answer: 13.7% (inactive)

Question: For `C[C@@H]1CN([C@@H](C)CO)S(=O)(=O)c2ccc(Br)cc2O[C@@H]1CN(C)C(=O)CN(C)C`, which activation is on record?
Answer: 21.4% (inactive)

Question: For `CCOC(=O)c1sc2nc(C)nc(Nc3ccc(OC)c(OC)c3)c2c1C`, which activation is on record?
Answer: 15.4% (inactive)

Question: For `O=C(Nc1ccc(S(=O)(=O)Nc2ncccn2)cc1)c1cncc(Br)c1`, which activation is on record?
Answer: 1.33% (inactive)

Question: Which activation does the source give for `O=C(C[C@H]1C=C[C@H](NC(=O)Nc2cc(F)ccc2F)[C@@H](CO)O1)NCc1ccccn1` here?
Answer: 2.32% (inactive)

Question: Which activation does the source give for `COc1cc(/C=N/NC(=O)Nc2ccccc2)ccc1OCCOc1ccccc1C` here?
Answer: 169% (active)

Question: For `CCOc1ccc(C(C)NC(=O)CN2C(=O)NC3(CCCCC3)C2=O)cc1OCC` (stereo not drawn), which activation is on record?
Answer: 5.62% (inactive)

Question: For `C[C@H]1CCCCO[C@@H](CN(C)Cc2ccc3c(c2)OCO3)[C@@H](C)CN([C@@H](C)CO)C(=O)c2cc(NS(=O)(=O)c3ccc(F)cc3)ccc2O1`, which activation is on record?
Answer: -26% (inactive)

Question: For `CCn1c(SCC(=O)Nc2ccc3c(c2)OCCO3)nnc1C(C)C`, which activation is on record?
Answer: 13.3% (inactive)

Question: Which activation does the source give for `CC(C)NC(=O)N1CCCCN2[C@H](CO)[C@@H](c3ccc(Br)cc3)[C@H]2C1` here?
Answer: 1.31% (inactive)

Question: With `COc1ccc(CN(C)C[C@H]2Oc3c(NC(=O)c4cnccn4)cccc3C(=O)N([C@H](C)CO)C[C@@H]2C)cc1` as the compound, how does the activation read?
Answer: 3% (inactive)

Question: For `CC(C)(C)c1ccc(S(=O)(=O)NC(=O)C2(C)CCN2C(=O)CC2CC2)cc1` (stereo not drawn), which activation is on record?
Answer: 7.26% (inactive)

Question: Which activation does the source give for `COc1ccc2c3c([nH]c2c1)[C@@H](CO)N(C(=O)NC(C)C)CC31CN(C(=O)C2CCCC2)C1` here?
Answer: 3.69% (inactive)

Question: With `O=C(COC(=O)c1ncc(Cl)c(Cl)c1Cl)NNC(=O)c1ccccc1` as the compound, how does the activation read?
Answer: -6.14% (inactive)

Question: For `CCCc1cc(-c2nc(-c3ccc(C)cc3)cs2)ccn1`, which activation is on record?
Answer: 90.4% (active)

Question: With `CNC[C@@H]1Oc2ccc(NC(C)=O)cc2CC(=O)N(C)C[C@@H]1C` as the compound, how does the activation read?
Answer: 3.12% (inactive)

Question: With `Cc1c(C(=O)N(C)CCc2cnn(C)c2)oc2c(F)cccc12` as the compound, how does the activation read?
Answer: 44.6% (active)

Question: For `S=c1[nH]nc(-c2ccccc2)n1/N=C/c1c[nH]c2ccccc12`, which activation is on record?
Answer: 41.8% (active)

Question: With `CO[C@@H]1CN(C)C(=O)c2cc(NS(=O)(=O)CC(F)(F)F)ccc2OC[C@H](C)N(Cc2ccccn2)C[C@@H]1C` as the compound, how does the activation read?
Answer: 11.8% (inactive)

Question: With `Cc1ccc(/C=N/NC(=O)COc2ccccc2-c2ccccc2)cc1` as the compound, how does the activation read?
Answer: 267% (active)

Question: With `CCOC(=O)c1cc(C(=O)Nc2ccc(S(=O)(=O)Nc3ccc(OC)cc3)cc2)nn1C` as the compound, how does the activation read?
Answer: 17% (inactive)

Question: With `COc1ccc2c3c(n(C)c2c1)[C@@H](CO)NCC31CN(S(=O)(=O)c2cccc(C)c2)C1` as the compound, how does the activation read?
Answer: 14.9% (inactive)

Question: For `Cc1ccccc1C(=O)NC(=S)NC1CC1`, which activation is on record?
Answer: -11.6% (inactive)

Question: Which activation does the source give for `O=C(CC1CC1)N1[C@@H](CO)[C@H](c2ccccc2)C12CN(Cc1cccnc1)C2` here?
Answer: 2.36% (inactive)

Question: For `C=CCOc1ccc(/C=N/NC(=O)C(C)Sc2ccccn2)cc1OCC` (stereo not drawn), which activation is on record?
Answer: 26.6% (inactive)

Question: For `COc1ccc(S(=O)(=O)N2CCOCC2)cc1NC(=O)COc1ccccc1`, which activation is on record?
Answer: 43.9% (active)

Question: For `CC(Sc1nc2cc(Cl)ccc2s1)C(=O)Nc1ccc2c(c1)OCO2` (stereo not drawn), which activation is on record?
Answer: -18.8% (inactive)

Question: With `CCOC(=O)C1(Cc2cccc(OC)c2)CCN(C(C)COC)CC1` (stereo not drawn) as the compound, how does the activation read?
Answer: 5.01% (inactive)

Question: Which activation does the source give for `CN1c2ccc(-c3ccc(F)cc3)cc2[C@@H]2[C@@H](CCN2C(=O)c2cccnc2)[C@H]1CO` here?
Answer: 18.2% (inactive)

Question: With `COCCNc1nc(N)c([N+](=O)[O-])c(NCCO)n1` as the compound, how does the activation read?
Answer: 17.8% (inactive)

Question: Which activation does the source give for `CN1C(=O)c2cc(NC(=O)C3CCC3)ccc2OC[C@@H]2O[C@@H](CC(=O)NCc3ccccc3F)CC[C@@H]21` here?
Answer: 19.7% (inactive)

Question: With `COc1ccc(-c2cc(C(=O)N(C)Cc3ccc(OC)c(OC)c3OC)c3ccccc3n2)cc1OC` as the compound, how does the activation read?
Answer: 62.1% (active)

Question: Which activation does the source give for `COCC(=O)N(C)C[C@@H]1Oc2cc(C#CC3CC3)ccc2S(=O)(=O)N([C@H](C)CO)C[C@H]1C` here?
Answer: 5.41% (inactive)

Question: For `CNC[C@H]1Oc2ccc(NC(=O)CCC(F)(F)F)cc2C(=O)N([C@@H](C)CO)C[C@H]1C`, which activation is on record?
Answer: 4.67% (inactive)

Question: With `COc1ccccc1S(=O)(=O)N[C@H]1CC[C@@H](CC(=O)NCc2cc(F)cc(F)c2)O[C@H]1CO` as the compound, how does the activation read?
Answer: 6.83% (inactive)

Question: With `CO[C@H]1CN(C)C(=O)c2ccc(NC(=O)NC(C)C)cc2OC[C@H](C)N(Cc2cncnc2)C[C@@H]1C` as the compound, how does the activation read?
Answer: -3.42% (inactive)

Question: Which activation does the source give for `CCc1n[nH]c(=S)n1/N=C/c1c[nH]c2ccc(Br)cc12` here?
Answer: 6.23% (inactive)

Question: With `CCCC#Cc1ccc2c(c1)O[C@H](CN(C)C(=O)C1CCCCC1)[C@H](C)CN([C@H](C)CO)S2(=O)=O` as the compound, how does the activation read?
Answer: -12.4% (inactive)
